Measured values: the supplement of paper PMC10849652
The full data set covers some 7,900 targets. This sample favours those with a hit. About 0.6% of all pairs of compound and target were hits. A number with no mark means an inactive call.

How the values were obtained:
Test in all cases: log2 fold change, soluble protein after heating vs DMSO (PISA); higher = thermal stabilisation; K562 cells, 10 uM, 30 min; active = over 0.2 and 3.5 SD of the protein, either way, in both replicates (recomputed)
AAGAB = AAGAB (UniProt Q6PD74)
AAGAB, sequence (Q6PD74 whole entry, looked up): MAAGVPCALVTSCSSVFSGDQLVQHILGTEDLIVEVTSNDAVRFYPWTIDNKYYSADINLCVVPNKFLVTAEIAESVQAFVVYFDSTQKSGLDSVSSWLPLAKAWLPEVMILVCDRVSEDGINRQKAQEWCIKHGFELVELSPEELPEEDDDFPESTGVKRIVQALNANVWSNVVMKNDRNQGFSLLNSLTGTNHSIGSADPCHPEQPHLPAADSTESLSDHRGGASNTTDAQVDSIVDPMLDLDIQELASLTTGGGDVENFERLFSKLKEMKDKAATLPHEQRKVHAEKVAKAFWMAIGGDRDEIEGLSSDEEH
How it was run: (§1)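 Values are thermal stability changes relative to control samples and are taken from duplicates. They are stated as log2 fold changes. Before quantification by TMTpro 16plex LC-MS/MS with equalised channel sums, K562 cells at 2×10^6 cells/mL were treated with 10 μM compound for 30 min, heated in aliquots for 3 min across 48°C-58°C, pooled, extracted in PBS with 0.5% NP-40 at 4°C, and centrifuged at 21,000xg for 90 min to give the soluble supernatant.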

AAK1 [1] = target: AAK1 (UniProt A0A096LP25)
How it was run: as §1

AAK1 [2] = target: AAK1 (UniProt Q2M2I8)
AAK1 (UniProt Q2M2I8), sequence (Q2M2I8 whole entry, looked up): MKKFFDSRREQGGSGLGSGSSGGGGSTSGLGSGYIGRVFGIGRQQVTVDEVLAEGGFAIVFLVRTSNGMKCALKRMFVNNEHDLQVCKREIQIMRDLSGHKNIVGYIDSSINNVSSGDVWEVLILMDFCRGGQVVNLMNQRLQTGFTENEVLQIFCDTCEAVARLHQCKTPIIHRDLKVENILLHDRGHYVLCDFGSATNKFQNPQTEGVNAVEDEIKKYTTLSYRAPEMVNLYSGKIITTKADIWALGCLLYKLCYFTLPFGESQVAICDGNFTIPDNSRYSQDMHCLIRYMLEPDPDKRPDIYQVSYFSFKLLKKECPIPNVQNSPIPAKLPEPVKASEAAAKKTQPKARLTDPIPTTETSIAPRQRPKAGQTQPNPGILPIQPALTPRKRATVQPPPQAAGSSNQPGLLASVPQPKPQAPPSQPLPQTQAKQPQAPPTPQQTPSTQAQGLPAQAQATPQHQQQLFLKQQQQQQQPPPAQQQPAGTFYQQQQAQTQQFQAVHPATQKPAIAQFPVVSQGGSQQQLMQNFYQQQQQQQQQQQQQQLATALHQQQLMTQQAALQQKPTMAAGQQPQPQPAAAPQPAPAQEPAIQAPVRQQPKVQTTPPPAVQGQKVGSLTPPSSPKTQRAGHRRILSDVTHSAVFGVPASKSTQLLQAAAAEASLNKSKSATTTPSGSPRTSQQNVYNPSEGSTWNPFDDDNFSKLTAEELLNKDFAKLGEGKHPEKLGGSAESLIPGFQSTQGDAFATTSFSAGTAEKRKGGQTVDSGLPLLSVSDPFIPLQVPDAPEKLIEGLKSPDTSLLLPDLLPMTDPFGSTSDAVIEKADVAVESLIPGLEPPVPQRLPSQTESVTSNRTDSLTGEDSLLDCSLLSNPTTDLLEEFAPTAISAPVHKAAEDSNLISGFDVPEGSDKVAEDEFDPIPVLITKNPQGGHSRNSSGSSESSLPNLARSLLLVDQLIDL
How it was run: as §1

## COc1ccc(Cn2ccc3ccc(C(=O)NO)cc32)cc1
AAGAB
  log2 fold change: -0.017
AAK1 [1]
  log2 fold change: -0.089
AAK1 [2]
  log2 fold change: 0.048

## COc1cc2ncnc(Nc3ccc(F)c(Cl)c3)c2cc1OCCCN1CCOCC1 [gefitinib]
AAGAB
  log2 fold change: -0.027
AAK1 [1]
  log2 fold change: -0.049
AAK1 [2]
  log2 fold change: -0.097

## Fc1ccc(Cl)cc1-c1nc(Nc2ccncc2)c2nccnc2n1
AAGAB
  log2 fold change: 0.079
AAK1 [1]
  log2 fold change: -0.027
AAK1 [2]
  log2 fold change: 0.019

## O=C(CCCCCCC(=O)Nc1ccccc1)NO [vorinostat]
AAGAB
  log2 fold change: -0.009
AAK1 [1]
  log2 fold change: -0.007
AAK1 [2]
  log2 fold change: 0.074

## Cc1ccc(NC(=O)c2ccc(CN3CC[C@H](N(C)C)C3)c(C(F)(F)F)c2)cc1Nc1nccc(-c2cncnc2)n1 [bafetinib]
AAGAB
  log2 fold change: -0.046
AAK1 [1]
  log2 fold change: -0.058
AAK1 [2]
  log2 fold change: -0.016

## Cc1cccc(-c2[nH]c(C(C)(C)C)nc2-c2ccc3nccnc3c2)n1
AAGAB
  log2 fold change: -0.036
AAK1 [1]
  log2 fold change: 0
AAK1 [2]
  log2 fold change: 0.015

## NC1(Cc2ccc(Cl)cc2)CCN(c2ncnc3[nH]ccc23)CC1
AAGAB
  log2 fold change: 0.054
AAK1 [1]
  log2 fold change: 0
AAK1 [2]
  log2 fold change: -0.085

## CC1=C(C(=O)Nc2cc3cn[nH]c3cc2F)C(c2ccc(C(F)(F)F)cc2)CC(=O)N1 (stereo not drawn)
AAGAB
  log2 fold change: -0.004
AAK1 [1]
  log2 fold change: -0.113
AAK1 [2]
  log2 fold change: -0.055

## CNc1nc(-c2ccc3c(N)n[nH]c3c2)cc(N2C[C@@H](C(=O)NC3CCCCC3)CC[C@H]2C)n1
AAGAB
  log2 fold change: -0.084
AAK1 [1]
  log2 fold change: 0.244
AAK1 [2]
  log2 fold change: 0.252

## C/C(=N\NC(=O)c1cccc(S(=O)(=O)N2CCOCC2)c1)c1cc(Cl)ccc1O
AAGAB
  log2 fold change: 0.088
AAK1 [1]
  log2 fold change: -0.092
AAK1 [2]
  log2 fold change: -0.055

## CC(C)N(C[C@H]1O[C@@H](n2cnc3c(N)ncnc32)[C@H](O)[C@@H]1O)[C@H]1C[C@@H](CCc2nc3cc(C(C)(C)C)ccc3[nH]2)C1 [pinometostat]
AAGAB
  log2 fold change: 0.147
AAK1 [1]
  log2 fold change: -0.033
AAK1 [2]
  log2 fold change: -0.05

## Cn1c2cc(S(C)=O)sc2c2cnn(Cc3cccc(N)c3)c(=O)c21 (stereo not drawn)
AAGAB
  log2 fold change: 0.125
AAK1 [1]
  log2 fold change: -0.073
AAK1 [2]
  log2 fold change: -0.108

## Cc1ncc(-c2ccnc(Nc3ccc(S(C)(=O)=O)cc3)n2)n1C(C)C
AAGAB
  log2 fold change: 0.008
AAK1 [1]
  log2 fold change: 0.028
AAK1 [2]
  log2 fold change: 0.219

## O=C1NC(=NCc2cccs2)S/C1=C\c1ccc2ncccc2c1
AAGAB
  log2 fold change: -0.059
AAK1 [1]
  log2 fold change: 0.234
AAK1 [2]
  log2 fold change: 0.339

## c1cc(OCCN2CCCCC2)cc(-c2n[nH]c3ccc(-c4nnc[nH]4)cc23)c1
AAGAB
  log2 fold change: -0.158
AAK1 [1]
  log2 fold change: 0.142
AAK1 [2]
  log2 fold change: 0.052

## C[C@H](Nc1ncnc2nc[nH]c12)c1cc2cccc(Cl)c2c(=O)n1-c1ccccc1 [duvelisib]
AAGAB
  log2 fold change: -0.1
AAK1 [1]
  log2 fold change: 0.007
AAK1 [2]
  log2 fold change: 0.186

## Nc1ccccc1NC(=O)c1ccc(CNC(=O)OCc2cccnc2)cc1 [entinostat]
AAGAB
  log2 fold change: 0.004
AAK1 [1]
  log2 fold change: -0.061
AAK1 [2]
  log2 fold change: -0.015

## O=C1c2ccccc2-c2n[nH]c3cccc1c23
AAGAB
  log2 fold change: 0.01
AAK1 [1]
  log2 fold change: 0.254
AAK1 [2]
  log2 fold change: 0.319

## COc1cccc2cc(-c3nc([C@H]4CC[C@H](C(=O)O)CC4)n4ncnc(N)c34)[nH]c12
AAGAB
  log2 fold change: -0.045
AAK1 [1]
  log2 fold change: 0.129
AAK1 [2]
  log2 fold change: 0.022

## Cc1nc(Nc2n[nH]c3c2CN(C(=O)N[C@H](CN(C)C)c2ccccc2)C3(C)C)c2sccc2n1
AAGAB
  log2 fold change: -0.109
AAK1 [1]
  log2 fold change: 0.104
AAK1 [2]
  log2 fold change: 0.158

## Cc1ccc(C(=O)N(CCCN)[C@@H](c2nc3cc(Cl)ccc3c(=O)n2Cc2ccccc2)C(C)C)cc1 [ispinesib]
AAGAB
  log2 fold change: -0.017
AAK1 [1]
  log2 fold change: 0.011
AAK1 [2]
  log2 fold change: 0.091

## CC[C@H](C)[C@H](NC(=O)[C@H]([C@@H](C)CC)N(C)C(C)=O)C(=O)N[C@H](C(=O)N[C@@H](CC(C)C)C(=O)[C@@]1(C)CO1)[C@@H](C)O [epoxomicin]
AAGAB
  log2 fold change: 0.006
AAK1 [1]
  log2 fold change: -0.098
AAK1 [2]
  log2 fold change: 0.031

## FC(F)(F)c1ccc(/C=C/c2nc(COc3ccc(CCCCn4ccnn4)cc3)co2)cc1 [mubritinib]
AAGAB
  log2 fold change: 0.017
AAK1 [1]
  log2 fold change: -0.124
AAK1 [2]
  log2 fold change: -0.066

## C[C@@H](N)c1ccc(C(=O)Nc2ccnc3[nH]ccc23)cc1
AAGAB
  log2 fold change: 0.084
AAK1 [1]
  log2 fold change: 0.365
AAK1 [2]
  log2 fold change: 0.412 (active)

## C=CC(=O)N1CCC[C@@H](n2nc(-c3ccc(Oc4ccccc4)cc3)c3c(N)ncnc32)C1 [ibrutinib]
AAGAB
  log2 fold change: 0.026
AAK1 [1]
  log2 fold change: 0.074
AAK1 [2]
  log2 fold change: 0.051

## Cc1nc(Nc2ncc(C(=O)Nc3c(C)cccc3Cl)s2)cc(N2CCN(CCO)CC2)n1 [dasatinib]
AAGAB
  log2 fold change: -0.161
AAK1 [1]
  log2 fold change: -0.18
AAK1 [2]
  log2 fold change: -0.203

## c1cn2cc(-c3ccc4cn[nH]c4c3)nc(Nc3ccc(N4CCOCC4)cc3)c2n1 [entospletinib]
AAGAB
  log2 fold change: 0.116
AAK1 [1]
  log2 fold change: 0.224
AAK1 [2]
  log2 fold change: 0.132

## CO[C@H]1C[C@@H]2CC[C@@H](C)[C@@](O)(O2)C(=O)C(=O)N2CCCC[C@H]2C(=O)O[C@H]([C@H](C)C[C@@H]2CC[C@H](n3cnnn3)[C@H](OC)C2)CC(=O)[C@H](C)/C=C(\C)[C@@H](O)[C@@H](OC)C(=O)[C@H](C)C[C@H](C)/C=C/C=C/C=C/1C [zotarolimus]
AAGAB
  log2 fold change: -0.093
AAK1 [1]
  log2 fold change: -0.095
AAK1 [2]
  log2 fold change: -0.004

## NC(=O)c1cnc(N[C@@H]2CCCC[C@@H]2N)nc1Nc1cccc(-n2nccn2)c1
AAGAB
  log2 fold change: -0.028
AAK1 [1]
  log2 fold change: 0.048
AAK1 [2]
  log2 fold change: 0.055

## O=C(Nc1nc2ccccc2n1CCN1CCOCC1)c1cccc([N+](=O)[O-])c1 [IRAK-1-4 Inhibitor I]
AAGAB
  log2 fold change: -0.016
AAK1 [1]
  log2 fold change: -0.063
AAK1 [2]
  log2 fold change: -0.085

## O=C1NC(=O)C(c2cnc3ccccn23)=C1c1cn2c3c(cc(F)cc13)CN(C(=O)N1CCCCC1)CC2
AAGAB
  log2 fold change: -0.109
AAK1 [1]
  log2 fold change: -0.159
AAK1 [2]
  log2 fold change: 0.238

## CCN(CCCOc1ccc2c(Nc3cc(CC(=O)Nc4cccc(F)c4)[nH]n3)ncnc2c1)CCOP(=O)(O)O [barasertib]
AAGAB
  log2 fold change: 0.068
AAK1 [1]
  log2 fold change: -0.004
AAK1 [2]
  log2 fold change: -0.034

## Cn1cc(-c2ccc3c(c2)CCN3C(=O)Cc2cccc(C(F)(F)F)c2)c2c(N)ncnc21
AAGAB
  log2 fold change: -0.197
AAK1 [1]
  log2 fold change: -0.05
AAK1 [2]
  log2 fold change: -0.011

## CON(C)C(=O)N1N=C(c2cc(F)ccc2F)S[C@@]1(CCCN)c1ccccc1 [filanesib]
AAGAB
  log2 fold change: 0.041
AAK1 [1]
  log2 fold change: -0.01
AAK1 [2]
  log2 fold change: -0.108

## Cc1ccc(NC(=O)c2cccc(C(C)(C)C#N)c2)cc1Nc1ccc2ncn(C)c(=O)c2c1
AAGAB
  log2 fold change: -0.153
AAK1 [1]
  log2 fold change: -0.131
AAK1 [2]
  log2 fold change: 0.01

## CNC(=O)c1ccccc1Nc1nc(Nc2ccc(N3CCOCC3)cc2OC)ncc1Cl
AAGAB
  log2 fold change: 0.112
AAK1 [1]
  log2 fold change: 0.333
AAK1 [2]
  log2 fold change: 0.281

## NC1(c2ccc(-c3nc4ccn5c(=O)[nH]nc5c4cc3-c3ccccc3)cc2)CCC1
AAGAB
  log2 fold change: -0.174
AAK1 [1]
  log2 fold change: 0.048
AAK1 [2]
  log2 fold change: -0.027

## CCn1c(C(=O)N(C2CC2)C2CC2)cc2c3c(ncn3C)c(Nc3cc(C)n(C)n3)nc21
AAGAB
  log2 fold change: 0.073
AAK1 [1]
  log2 fold change: -0.041
AAK1 [2]
  log2 fold change: 0.019

## COc1cc2nc(-c3cc(F)ccc3O)nc(N[C@@H]3CNC[C@H]3C(C)(C)O)c2cc1OC
AAGAB
  log2 fold change: -0.064
AAK1 [2]
  log2 fold change: 0.024

## Cn1cc(-c2ccc3nnc(C(F)(F)c4ccc5ncccc5c4)n3n2)cn1
AAGAB
  log2 fold change: -0.121
AAK1 [1]
  log2 fold change: -0.079
AAK1 [2]
  log2 fold change: -0.086

## CCCc1cc(C)[nH]c(=O)c1CNC(=O)c1cc(-c2ccnc(N3CCN(C)CC3)c2)cc2c1cnn2C(C)C
AAGAB
  log2 fold change: -0.02
AAK1 [1]
  log2 fold change: -0.026
AAK1 [2]
  log2 fold change: 0.08

## CC[C@@H]1C(=O)N(C)c2cnc(Nc3ccc(C(=O)N[C@H]4CC[C@H](N5CCN(CC6CC6)CC5)CC4)cc3OC)nc2N1C(C)C [volasertib]
AAGAB
  log2 fold change: -0.551 (active)
AAK1 [2]
  log2 fold change: 0.121

## Cc1ccc(Sc2cncc3sc(C(N)=O)cc23)cc1
AAGAB
  log2 fold change: -0.012
AAK1 [2]
  log2 fold change: 0.032

## CC(C)C[C@@H](C=O)NC(=O)[C@H](CC(C)C)NC(=O)[C@H](CC(C)C)NC(=O)OCc1ccccc1
AAGAB
  log2 fold change: 0
AAK1 [1]
  log2 fold change: 0.065
AAK1 [2]
  log2 fold change: -0.061

## Oc1cc(-c2nc(-c3ccccc3)[nH]c2-c2ccncc2)ccc1Cl
AAGAB
  log2 fold change: 0.066
AAK1 [1]
  log2 fold change: 0.017
AAK1 [2]
  log2 fold change: 0.073

## CCCS(=O)(=O)Nc1ccc(F)c(C(=O)c2c[nH]c3ncc(Cl)cc23)c1F
AAGAB
  log2 fold change: 0.144
AAK1 [2]
  log2 fold change: -0.028

## CN1CCN(CCOc2cc(OC3CCOCC3)c3c(Nc4c(Cl)ccc5c4OCO5)ncnc3c2)CC1 [saracatinib]
AAGAB
  log2 fold change: 0.168
AAK1 [1]
  log2 fold change: 0.147
AAK1 [2]
  log2 fold change: 0

## CNCc1ccc(-c2[nH]c3cc(F)cc4c3c2CCNC4=O)cc1 [rucaparib]
AAGAB
  log2 fold change: 0.055
AAK1 [1]
  log2 fold change: 0.007
AAK1 [2]
  log2 fold change: -0.013

## Cc1ccc2c(=O)c3ccccc3n(CCCN)c2c1C
AAGAB
  log2 fold change: -0.003
AAK1 [1]
  log2 fold change: -0.044
AAK1 [2]
  log2 fold change: -0.017
